Active and inactive are the calls of the source. The calls were made as follows: active = hit-call score of the fitted dose curve at least 0.9, where 1 is the maximum; inactive = score below 0.9.
What was measured:
Details in all cases: mRNA level, 48 h; actives raise or lower the signal
[1] = read-out: CYP4A11 (gene 1579); test: LTEA_HepaRG_CYP4A11: Life Technologies and Expression Analysis (LTEA) Assay for CYP4A11 using HepaRG (AID 2283486)
In short: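 Readout is CYP4A11 transcript level by qRT-PCR, normalized to three housekeeping genes and fitted bidirectionally against 0.5% DMSO. Human HepaRG cells were treated 48 h, in duplicate, with an 8-point half-log series topping at 100 uM.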

[2] = read-out: Cytochrome P450 3A4 (Homo sapiens) (UniProt P08684); test: LTEA_HepaRG_CYP3A4: Life Technologies and Expression Analysis (LTEA) Assay for CYP3A4 using HepaRG (AID 2283487)
In short: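 In a human hepatic line (HepaRG), duplicate wells were treated 48 h with up to 100 uM chemical in half-log dilutions. Endpoint: CYP3A4 mRNA induction or loss relative to 0.5% DMSO vehicle, by qRT-PCR.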

[3] = read-out: Pro-epidermal growth factor (Homo sapiens) (UniProt P01133); test: LTEA_HepaRG_EGF: Life Technologies and Expression Analysis (LTEA) Assay for Epidermal growth factor (EGF) using HepaRG (AID 2283489)
In short: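 EGF transcript measured by Fluidigm TaqMan qRT-PCR with three housekeeping genes for normalization, 48 h after dosing HepaRG cultures in duplicate (top 100 uM, half-log steps, 0.5% DMSO vehicle). Gain or loss relative to DMSO fitted.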

[4] = read-out: Early growth response protein 1 (EGR1) transcription factor, EGR1 (gene 1958); test: LTEA_HepaRG_EGR1: Life Technologies and Expression Analysis (LTEA) Assay for Early growth response protein 1 (EGR1) transcription factor using HepaRG (AID 2283490)
In short: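 HepaRG, 48 h exposure, 8-pt half-log series from 100 uM, 0.5% DMSO vehicle; EGR1 transcript by TaqMan qRT-PCR (Fluidigm array), housekeeping-normalized; bidirectional fit relative to DMSO baseline.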

[5] = read-out: Ezrin (EZR), EZR (gene 7430); test: LTEA_HepaRG_EZR: Life Technologies and Expression Analysis (LTEA) Assay for Ezrin (EZR) using HepaRG (AID 2283491)
In short: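 Gain or loss of EZR mRNA is scored relative to 0.5% DMSO in human HepaRG cultures treated 48 h with test chemicals in duplicate, eight half-log concentrations from 100 uM.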

[6] = read-out: Cytochrome P450 3A7 (Homo sapiens) (UniProt P24462); test: LTEA_HepaRG_CYP3A7: Life Technologies and Expression Analysis (LTEA) Assay for CYP3A7 using HepaRG (AID 2283492)
In short: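 CYP3A7 transcript measured by qRT-PCR (ACTB, GAPDH, POLR2A normalization) after 48 h chemical exposure of HepaRG cells in duplicate. Eight half-log concentrations, maximum 100 uM, 0.5% DMSO vehicle; bidirectional curve fitting against DMSO baseline.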

[7] = read-out: CYP3A5 (gene 1577); test: LTEA_HepaRG_CYP3A5: Life Technologies and Expression Analysis (LTEA) Assay for CYP3A5 using HepaRG (AID 2283493)
In short: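 Readout was CYP3A5 mRNA by qRT-PCR. HepaRG cultures were exposed for 48 h in serum-free induction medium to chemicals at up to 100 uM, and responses were fitted in both directions relative to DMSO vehicle.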

[8] = read-out: Fatty Acid-Binding Protein 1 (FABP1), FABP1 (gene 2168); test: LTEA_HepaRG_FABP1: Life Technologies and Expression Analysis (LTEA) Assay for Fatty Acid-Binding Protein 1 (FABP1) using HepaRG (AID 2283494)
In short: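 qRT-PCR readout of FABP1 transcript (normalized to three housekeeping genes) after 48 h chemical exposure of HepaRG cells; eight concentrations, half-log steps, max 100 uM, 0.5% DMSO vehicle; gain or loss fitted relative to DMSO baseline.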

[9] = read-out: Cytochrome P450 4A22 (Homo sapiens) (UniProt Q5TCH4); test: LTEA_HepaRG_CYP4A22: Life Technologies and Expression Analysis (LTEA) Assay for Cytochrome P450 4A22 (CYP4A22) using HepaRG (AID 2283495)
In short: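 Gene expression measured by qRT-PCR against three housekeeping genes (ACTB, GAPDH, POLR2A), with gain or loss fitted relative to 0.5% DMSO vehicle. HepaRG cultures received 48 h chemical treatment, top concentration 100 uM, half-log steps, duplicate wells.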

[10] = read-out: Cytochrome P450 7A1 (Homo sapiens) (UniProt P22680); test: LTEA_HepaRG_CYP7A1: Life Technologies and Expression Analysis (LTEA) Assay for Cytochrome P450 7A1 (CYP7A1) using HepaRG (AID 2283496)
In short: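 Using 0.5% DMSO as vehicle and baseline, chemicals were tested in duplicate over an 8-point range from 100 uM on HepaRG cells for 48 h; qRT-PCR signals were normalised to ACTB, GAPDH and POLR2A.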

[11] = read-out: Glutathione S-Transferase (GSTA2), GSTA2 (gene 2939); test: LTEA_HepaRG_GSTA2: Life Technologies and Expression Analysis (LTEA) Assay for Glutathione S-Transferase (GSTA2) using HepaRG (AID 2283497)
In short: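 qRT-PCR readout of GSTA2 transcript, normalized to three housekeeping genes, fitted bidirectionally against 0.5% DMSO baseline. Differentiated HepaRG cells received compound for 48 h at 8 concentrations (top 100 uM, half-log steps).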

[12] = read-out: Glutamate-cysteine ligase catalytic (GCLC), GCLC (gene 2729); test: LTEA_HepaRG_GCLC: Life Technologies and Expression Analysis (LTEA) Assay for Glutamate-cysteine ligase catalytic (GCLC) using HepaRG (AID 2283498)
In short: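 HepaRG, 48 h exposure, 8-pt half-log series from 100 uM, 0.5% DMSO vehicle; TaqMan qRT-PCR for GCLC mRNA, housekeeping-normalized; bidirectional curve fit vs DMSO baseline.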

[13] = read-out: Glutamate-cysteine ligase regulatory (GCLM), GCLM (gene 2730); test: LTEA_HepaRG_GCLM: Life Technologies and Expression Analysis (LTEA) Assay for Glutamate-cysteine ligase regulatory (GCLM) using HepaRG (AID 2283500)
In short: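 In this multiplexed HepaRG gene-expression assay, GCLM mRNA change after 48 h treatment (8 concentrations, max 100 uM) was scored against DMSO by bidirectional curve fitting.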

[14] = read-out: Glutathione S-transferase M3 (GSTM3), GSTM3 (gene 2947); test: LTEA_HepaRG_GSTM3: Life Technologies and Expression Analysis (LTEA) Assay for Glutathione S-transferase M3 (GSTM3) using HepaRG (AID 2283501)
In short: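 GSTM3 transcript levels came from Fluidigm TaqMan qRT-PCR normalized to three housekeeping genes, fitted in both directions against DMSO. HepaRG cultures received chemicals for 48 h in serum-free induction medium (0.5% DMSO), 8 half-log concentrations up to 100 uM, duplicate.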

[15] = read-out: Heat shock 70 kDa protein 1 (HSPA1A), gene 3303; test: LTEA_HepaRG_HSPA1A: Life Technologies and Expression Analysis (LTEA) Assay for Heat shock 70 kDa protein 1 (HSPA1A) using HepaRG (AID 2283502)
In short: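 An oxidative-stress marker readout: HepaRG cells treated 48 h in duplicate with an eight-point series (highest 100 uM) had HSPA1A mRNA quantified by TaqMan qRT-PCR. Activity was fitted in both directions using 0.5% DMSO as baseline.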

[16] = read-out: Hypoxia-inducible factor 1-alpha (Homo sapiens) (UniProt Q16665); test: LTEA_HepaRG_HIF1A: Life Technologies and Expression Analysis (LTEA) Assay for Hypoxia-inducible factor 1 (HIF1A) Trancription factor using HepaRG (AID 2283503);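 also: HIF1A transcript by TaqMan qRT-PCR normalized to ACTB GAPDH and POLR2A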
In short: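 Gain- or loss-of-signal HIF1A mRNA changes are fitted against a DMSO baseline. HepaRG cultures receive eight concentrations, highest 100 uM, for 48 h in serum-free induction medium with 0.5% DMSO.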

[17] = read-out: 3-Hydroxy-3-Methylglutaryl-CoA Synthase 2 (HMGCS2), HMGCS2 (gene 3158); test: LTEA_HepaRG_HMGCS2: Life Technologies and Expression Analysis (LTEA) Assay for 3-Hydroxy-3-Methylglutaryl-CoA Synthase 2 (HMGCS2) using HepaRG (AID 2283504)
In short: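 Readout is HMGCS2 transcript by qRT-PCR, housekeeping-normalised (ACTB/GAPDH/POLR2A) and fitted bidirectionally against 0.5% DMSO. Differentiated HepaRG cells received chemicals 48 h, duplicate wells, eight half-log concentrations topping at 100 uM.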

[18] = read-out: DNA damage-inducible transcript 3 (DDIT3), DDIT3 (gene 1649); test: LTEA_HepaRG_DDIT3: Life Technologies and Expression Analysis (LTEA) Assay for DNA damage-inducible transcript 3 (DDIT3) using HepaRG (AID 2283488)
In short: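 Eight-point concentration-response (100 uM highest, half-log dilutions) in HepaRG, 48 h, duplicate wells. Endpoint: qRT-PCR mRNA, normalized (ACTB, GAPDH, POLR2A), bidirectional fitting with DMSO as baseline.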

[19] = read-out: HGF (gene 3082); test: LTEA_HepaRG_HGF: Life Technologies and Expression Analysis (LTEA) Assay for Hepatocyte Growth Facto (HGF) using HepaRG (AID 2283505)
In short: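 HGF transcript was quantified by TaqMan qRT-PCR against three housekeeping genes after 48 h treatment of HepaRG cells. Exposure ran in duplicate over eight half-log steps topping at 100 uM in 0.5% DMSO vehicle.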

Chain of Cytochrome P450 3A4 (Homo sapiens) (P08684 whole entry, looked up): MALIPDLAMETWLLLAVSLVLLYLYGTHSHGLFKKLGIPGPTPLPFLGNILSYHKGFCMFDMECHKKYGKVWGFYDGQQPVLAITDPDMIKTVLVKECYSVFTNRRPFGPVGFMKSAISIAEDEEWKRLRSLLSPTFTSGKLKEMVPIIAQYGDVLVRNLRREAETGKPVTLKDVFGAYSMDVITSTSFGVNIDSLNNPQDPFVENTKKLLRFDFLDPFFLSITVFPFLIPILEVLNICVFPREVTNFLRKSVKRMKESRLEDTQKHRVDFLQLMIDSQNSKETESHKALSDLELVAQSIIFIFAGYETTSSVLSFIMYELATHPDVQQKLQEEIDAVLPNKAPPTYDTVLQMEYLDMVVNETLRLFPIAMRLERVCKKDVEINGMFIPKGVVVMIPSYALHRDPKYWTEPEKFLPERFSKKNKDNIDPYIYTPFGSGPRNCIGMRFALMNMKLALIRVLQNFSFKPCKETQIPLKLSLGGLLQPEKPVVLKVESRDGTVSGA
Chain of Hypoxia-inducible factor 1-alpha (Homo sapiens) (Q16665 whole entry, looked up): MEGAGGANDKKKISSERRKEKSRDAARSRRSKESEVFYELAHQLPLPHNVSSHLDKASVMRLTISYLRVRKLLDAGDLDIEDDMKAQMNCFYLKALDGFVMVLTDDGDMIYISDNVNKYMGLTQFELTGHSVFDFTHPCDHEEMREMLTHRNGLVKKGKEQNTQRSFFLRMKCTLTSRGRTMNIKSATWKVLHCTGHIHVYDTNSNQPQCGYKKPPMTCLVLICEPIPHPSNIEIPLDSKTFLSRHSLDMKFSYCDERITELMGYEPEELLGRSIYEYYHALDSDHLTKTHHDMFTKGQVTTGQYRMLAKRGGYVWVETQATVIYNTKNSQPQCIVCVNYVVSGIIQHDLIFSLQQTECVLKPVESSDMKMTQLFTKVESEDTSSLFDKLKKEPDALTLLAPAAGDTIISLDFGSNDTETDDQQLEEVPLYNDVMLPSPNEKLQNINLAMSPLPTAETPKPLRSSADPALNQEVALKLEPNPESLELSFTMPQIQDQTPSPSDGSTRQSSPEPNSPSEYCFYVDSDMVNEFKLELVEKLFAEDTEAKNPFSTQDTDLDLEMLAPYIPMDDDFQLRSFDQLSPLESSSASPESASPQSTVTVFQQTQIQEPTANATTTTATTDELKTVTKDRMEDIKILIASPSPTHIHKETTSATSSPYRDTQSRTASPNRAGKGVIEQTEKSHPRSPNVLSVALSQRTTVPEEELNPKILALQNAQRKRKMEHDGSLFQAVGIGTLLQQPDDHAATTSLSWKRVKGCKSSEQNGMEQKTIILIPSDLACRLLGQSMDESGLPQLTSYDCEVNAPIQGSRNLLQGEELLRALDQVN
Chain of Cytochrome P450 3A7 (Homo sapiens) (P24462 whole entry, looked up): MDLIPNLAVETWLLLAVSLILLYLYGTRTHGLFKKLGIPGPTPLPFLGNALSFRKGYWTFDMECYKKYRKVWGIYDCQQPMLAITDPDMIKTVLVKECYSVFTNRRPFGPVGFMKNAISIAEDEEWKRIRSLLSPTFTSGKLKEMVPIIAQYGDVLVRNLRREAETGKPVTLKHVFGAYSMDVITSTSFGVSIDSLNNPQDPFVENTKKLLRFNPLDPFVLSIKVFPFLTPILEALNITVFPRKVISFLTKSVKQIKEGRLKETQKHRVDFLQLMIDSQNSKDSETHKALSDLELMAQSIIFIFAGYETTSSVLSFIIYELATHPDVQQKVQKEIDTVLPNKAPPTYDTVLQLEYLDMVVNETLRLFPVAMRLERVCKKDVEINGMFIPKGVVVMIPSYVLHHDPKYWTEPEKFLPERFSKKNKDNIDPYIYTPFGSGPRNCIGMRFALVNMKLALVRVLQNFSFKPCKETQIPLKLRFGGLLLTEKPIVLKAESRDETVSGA

CN(C)C(=S)SSC(=S)N(C)C
outcome [1]: inactive | outcome [2]: inactive | outcome [3]: inactive | outcome [4]: inactive | outcome [5]: inactive | outcome [6]: inactive | outcome [7]: inactive | outcome [8]: inactive | outcome [9]: inactive | outcome [10]: inactive | outcome [11]: inactive | outcome [12]: inactive | outcome [13]: inactive | outcome [14]: inactive | outcome [15]: inactive | outcome [16]: inactive | outcome [17]: inactive

N#CC(CCc1ccc(Cl)cc1)(Cn1cncn1)c1ccccc1 (stereo unspecified)
AC50 [1]: 38.8 µM (active) | AC50 [2]: 85.9 µM (active) | AC50 [18]: 34.8 µM (active) | outcome [3]: inactive | AC50 [4]: 79.3 µM (active) | AC50 [5]: 50 µM (active) | outcome [7]: inactive | AC50 [8]: 79.4 µM (active) | AC50 [9]: 40.4 µM (active) | AC50 [10]: 75.3 µM (active) | AC50 [11]: 68 µM (active) | outcome [12]: inactive | AC50 [13]: 67.3 µM (active) | outcome [14]: inactive | AC50 [15]: 79.5 µM (active) | AC50 [16]: 73.7 µM (active) | AC50 [17]: 67.9 µM (active) | AC50 [19]: 93.6 µM (active)

CC(C)(C)c1ccc(CSc2cnn(C(C)(C)C)c(=O)c2Cl)cc1
AC50 [1]: 1.75 µM (active) | AC50 [2]: 1.56 µM (active) | AC50 [18]: 2.06 µM (active) | outcome [3]: inactive | AC50 [4]: 1.12 µM (active) | AC50 [7]: 2.11 µM (active) | AC50 [8]: 2.8 µM (active) | AC50 [9]: 1.74 µM (active) | AC50 [10]: 26.1 µM (active) | AC50 [11]: 8.51 µM (active) | outcome [12]: inactive | AC50 [13]: 4.86 µM (active) | outcome [14]: inactive | outcome [15]: inactive | outcome [16]: inactive | AC50 [17]: 2.38 µM (active)

Reference: PubChem BioAssay (EPA / NIEHS)
